Shown are actives, neighbours in structure and some others; about 3.6% of the full set was active somewhere.
KDM4E inh – blocks human JMJD2E demethylase activity. 230,000 tested, 1.6% active. Potency, µM (highest dose often 57.1 µM), without a hit: at the top dose activity change, negative = inhibition, hits mostly inhibitors. JMJD2E catalytic domain, FDH-coupled NADH fluorescence (FDH is formaldehyde dehydrogenase). B2RXH2; active = well fitted inhibition curve with a large enough effect, not every such curve was filed as active; inconclusive = small, poorly fitted or top-dose-only effect, or another doubt; inactive = no such curve, though single readings can be large or run the other way;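 note: 0% = wells with enzyme and -100% = buffer wells without enzyme; nearly all actives have a fitted effect of over 50% in size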
Epigenetic reg – regulators of epigenetic silencing causing reporter derepression in mouse cells; 280,000 tested, 0.2% active; AID 1865; murine LDR cells, GFP reporter derepression, 30 h; Potency, µM (titrated, usually from 53.9 µM), inactives show at the highest dose GFP activation, usual class: activators; note: % of control where 0% means no effect; nearly all actives have a fitted effect of over 60% in size
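GFP-positive cell count by laser-scanning cytometry (objects 20–120 um) after 30 h, 37 C compound exposure of murine LDR cells; reporter is CMV-GFP integrated at a silenced locus, inducible by HDAC or DNMT inhibitors.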
IMPase Li cell – membrane-permeable IMPase blocker, potentiated with lithium; 210,000 tested, 0.35% active; Potency, µM (highest dose often 59.4 µM), inactives show top-dose activity, negative = IMPase inhibition, most hits filed as inhibitors; CHO-M1 cells, IP1 TR-FRET (IP-One), carbachol + lithium;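 note: IP1 builds up when IMPase is blocked and the TR-FRET signal falls; plate controls were basal vehicle for no effect and high inhibitor control for full effect; nearly all actives have a fitted effect of over 50% in size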
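CHO cells stably expressing M1 receptor (2000/well) were cultured 16–30 h, then exposed to compounds with a small lithium addition for 30 min at 37C. IP1 was measured by TR-FRET competition; AC50 from Hill fits.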
Sfp PPTase inh – blocks B. subtilis Sfp PPTase activity; Potency, µM, inactives show largest response in the series, negative = inhibition, most hits filed as inhibitors; Q9F4F7; Biochemical Sfp PPTase activity, qHTS; 310,000 tested, 3.5% active;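 note: the enzyme is Sfp with the accession as filed and its product quenches rhodamine fluorescence; 0% = enzyme reaction without inhibitor and -100% = no enzyme wells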
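After 15 min at room temperature with compound, 15 nM Sfp received 5 uM rhodamine-CoA plus 12.5 uM BHQ-2-ybbR (50 mM Hepes pH 7.6, 10 mM MgCl2). Rate came from the fluorescence difference over 30 min, ex 525/em 598 nm.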
NPSR antag – neuropeptide S receptor (human) antagonism, cAMP. Q6W5P4. Potency, µM (highest dose often 38.3 µM), without a hit: at the top dose activity change, negative = inhibition, most hits filed as inhibitors. 220,000 tested, 1% active. CHO-NPSR cells, cAMP TR-FRET, antagonist mode; note: % is set by controls: 0 for no effect and ±100 for the full control effect; nearly all actives have a fitted effect of over 50% in size
Target sequence (Q6W5P4 whole entry, looked up): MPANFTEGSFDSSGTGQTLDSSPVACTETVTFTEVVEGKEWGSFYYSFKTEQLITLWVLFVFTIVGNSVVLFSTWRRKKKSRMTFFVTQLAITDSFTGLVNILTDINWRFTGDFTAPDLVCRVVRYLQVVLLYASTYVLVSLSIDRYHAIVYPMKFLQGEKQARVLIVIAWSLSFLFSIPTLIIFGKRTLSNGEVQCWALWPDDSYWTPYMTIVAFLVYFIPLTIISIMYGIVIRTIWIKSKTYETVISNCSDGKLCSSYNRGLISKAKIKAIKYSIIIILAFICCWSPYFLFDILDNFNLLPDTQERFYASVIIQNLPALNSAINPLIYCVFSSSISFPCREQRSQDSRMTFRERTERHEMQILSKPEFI
GCN5L2 inh – inhibitors of human GCN5L2 histone acetyltransferase; GCN5L2 HAT assay, ThioGlo1 CoA-SH fluorescence; Potency, µM (series often up to 58.9 µM), for inactives: top-dose activity change, negative = inhibition, usual class: inhibitors; 390,000 tested, 0.21% active; Q92830; AID 504327; note: % is set by controls: 0 for no effect and ±100 for the full control effect
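qHTS, 1536-well. 20nM enzyme, pH 7.5 HEPES/EDTA/Tween-20 buffer; 15 min compound preinc., RT. Start: 75uM H3(1-25), 70uM AcCoA, 50uM ThioGlo1. Read Ex340/Em540 at t=0 (autofluorescence flag) and t=20 min.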
* hit, by the source's call; ? = inconclusive; nt = not tested or not shown; ! = a repeat was not active; [ ] = dose if it differs, or a comment. Unless noted, calls come from the whole dose curve; as a rule, active = well fitted curve in the direction sought with a large enough effect; inconclusive = small, poorly fitted or top-dose-only effect, or another doubt; inactive = no such curve, though single readings can be large; an effect the other way counts as inactive or inconclusive. Potency is the fitted concentration of half-maximal effect.

SMILES	KDM4E inh	Epigenetic reg	IMPase Li cell	Sfp PPTase inh	NPSR antag	GCN5L2 inh
O=C1c2cc(O)cc(O)c2OC[C@@H]1c1ccc(O)c(O)c1	nt	nt	nt	-11%	nt	-8%
Cc1ccc(S(=O)(=O)N(CC(=O)O)c2cccc(Cl)c2)cc1	nt	1%	nt	nt	nt	nt
CN1CCCc2cc3c(C(F)(F)F)cc(=O)oc3nc21	?	-1%	10µM*	5%	14%[46.1 µM]	?
CCOc1cc2c3c(c1)C(C)=CC(C)(C)N3C(=O)C2=O	11%	7%	2%	14%	17%	0%
CCOC(=O)c1c(NC(=O)C(=O)N/N=C/c2ccccc2OC)sc2c1CCCCC2	-1%	6%	-4%	-8%	-20%[46.1 µM]	?
CCOc1ccc(C(=O)CSc2nnc3cc(C)c4ccccc4n23)cc1	nt	1%	nt	nt	nt	0%
O=c1ccc2cc3c([nH]c4ccc(Br)cc43)oc-2c1O	?	-1%	13%[38.3 µM]	22µM*	-3%[46.1 µM]	?
CSc1ccccc1NC(=O)c1cc(-c2cccnc2)nc2ccc(Br)cc12	-3%	10%	-17%	45µM*	-16%	-7%
COC(=O)[C@@H](NC(=O)O[C@@H]1C(=O)c2ccc(OC)cc2O[C@H]1c1ccc2c(c1)OCO2)C(C)C	-24%	-1%	8%	-12%	nt	nt
CC(=O)OCC1=C(C(=O)O)N2C(=O)C(NC(=O)c3ccc(COc4c(C)cccc4Cl)o3)C2SC1 (stereo unspecified)	-3%	-1%	1%	63µM*	24%	?
Cc1ccc(Cl)cc1NC(=O)CN1C(=O)c2ccccc2Sc2ncccc21	nt	-1%	nt	nt	nt	4%
Cc1oc(/C=N/NC(=O)CC2(C)OCCO2)cc1Br	-1%	1%	9%	5%	36%	-2%
Nc1cc2nc3ccccc3oc-2cc1=O	13µM*	?	nt	22µM*	16%	1%
O=C(CNC(=O)C1COc2ccccc2O1)N/N=C/c1ccc(O)cc1O (stereo unspecified)	28µM*	0%	4%	29%	6%	-5%
COc1cc(C(=S)N2CCOCC2)ccc1OC(=O)c1cc(OC)c(OC)c(OC)c1	nt	nt	nt	50µM*	nt	0%
CC(C)CC(CSc1ccc(Br)cc1)N1CCN(C)CCC1=O (stereo unspecified)	nt	nt	nt	2%	nt	nt
CCOC(=O)C1=C(O)c2ccccc2C(=O)/C1=C\c1ccc(C)cc1	?	?	4%	11µM*	-36%	-9%
CC(C)OCc1cc(CN2CCN(c3ccccc3)CC2)c(O)c2ncccc12	nt	2µM*	nt	nt	nt	-4%
Cc1nn(C)cc1/C=N/NC(=S)Nc1ccccc1	?	4µM*	-12%[38.3 µM]	25µM*	2µM*	-6%
COc1ccc(NC=O)c(C(=O)CCNC(C)=O)c1	nt	nt	nt	-1%	nt	0%
O=C(/C=C/c1ccc2c(c1)OCCCO2)c1ccc2ccccc2c1O	?	0%	0%	40µM*	-15%	?
Cc1ccc(N2C(=O)CS(=O)(=O)C23C(=O)N(Cc2ccccc2C)c2ccccc23)cc1Cl (stereo unspecified)	nt	-1%	nt	nt	nt	-9%
O=C(O)c1ccc(Nc2nc(-c3cccnc3)cs2)cc1	nt	nt	nt	89µM*	nt	9%
C/C(=N\Nc1nc(-c2ccc(C)cc2C)cs1)c1cc2ccccc2oc1=O	-4%	2%	-3%	40µM*	-28%	-1%
CC1(C)CC(=O)c2cc(C(=O)Nc3ccc(Cl)cc3)c(=O)[nH]c2C1	nt	-2%	nt	nt	nt	3%
O=C1CCCCCN1Sc1ccccc1	-9%	-6%	nt	25µM*	2%[46.1 µM]	-4%
Nc1cccnc1Sc1ccc(Cl)cc1	?	-1%	3%[38.3 µM]	5%	9%[46.1 µM]	-12%
CCN(CC)S(=O)(=O)c1ccc(O)c(NS(=O)(=O)c2ccccc2F)c1	-7%	-1%	4%	50µM*	5%	-8%

Source: PubChem
